Screens deposited in PubChem by National Center for Advancing Translational Sciences (NCATS).
Sampled rows, rich in hits. Any-hit rate of the full collection: about 9.3%.
ELG1 DNA repair = inhibitors of ELG1-dependent DNA repair in HEK293T cells. AID 504467. HEK293T ELG1-luciferase reporter, luminescence, 16 h; DNA damage induced by 5-fluorouridine. 330,000 tested, 2.3% active. Potency, µM (doses to about 46.1 µM), for the others: at the top dose activity change, negative = inhibition, most hits filed as inhibitors; note: % is set by controls: 0 for no effect and ±100 for the full control effect; nearly all actives have a fitted effect of over 55% in size
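5-Fluorouridine DNA damage + compound/DMSO, 2,000 cells/well, 16 h, 37 °C/5% CO2. ONE-Glo, 30 min RT, luminescence. Readout = decrease in reporter signal.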
FLuc modulator = counter-screen for miR-21 project: firefly luciferase inhibitors or activators; 360,000 tested, 6.9% active; purified FLuc, Km substrates, luminescence inhibition; Potency, µM (titrated, usually from 57.5 µM), inactives show at the highest dose activity change, negative = inhibition, hits mostly inhibitors;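 note: plate controls were vehicle for no effect and reference inhibitor for full effect; nearly all actives have a fitted effect of over 55% in size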
Target sequence (P08659 whole entry, looked up): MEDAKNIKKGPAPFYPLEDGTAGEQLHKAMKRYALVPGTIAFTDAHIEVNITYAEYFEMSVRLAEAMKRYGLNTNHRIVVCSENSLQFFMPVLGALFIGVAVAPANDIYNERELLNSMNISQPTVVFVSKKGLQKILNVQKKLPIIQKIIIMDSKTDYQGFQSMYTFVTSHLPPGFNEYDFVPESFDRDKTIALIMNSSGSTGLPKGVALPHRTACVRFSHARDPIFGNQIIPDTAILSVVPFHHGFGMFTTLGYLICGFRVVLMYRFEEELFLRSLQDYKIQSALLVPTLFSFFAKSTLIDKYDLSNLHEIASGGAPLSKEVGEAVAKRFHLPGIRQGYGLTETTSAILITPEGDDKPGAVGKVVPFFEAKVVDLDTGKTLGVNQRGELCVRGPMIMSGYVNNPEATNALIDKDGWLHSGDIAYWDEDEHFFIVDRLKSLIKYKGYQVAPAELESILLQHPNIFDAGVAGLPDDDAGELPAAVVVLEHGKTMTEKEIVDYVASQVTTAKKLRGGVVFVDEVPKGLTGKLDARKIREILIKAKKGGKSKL
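Purified P. pyralis luciferase, 10 nM final, with Km-level 10 uM D-luciferin and 10 uM ATP in 50 mM Tris acetate pH 7.5, 10 mM Mg acetate, 0.01% Tween-20, 0.05% BSA; 6-point qHTS titration about 60 µM downward; luminescence read.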
NPC1 prom act = activates the NPC1 promoter | Huh7 NPC1 promoter luciferase reporter, 24 h | Potency, µM (doses to about 9.22 µM), inactives show top-dose activation, actives largely listed as activators | 320,000 tested, 2.4% active; note: % of control where 0% means no effect; nearly all actives have a fitted effect of over 60% in size
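Readout is luciferase luminescence, reflecting NPC1 promoter activation in stably transfected Huh7 cells after 24 h compound exposure at 37 °C in reduced-serum medium with 10% FBS.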
Rab9 prom act = Rab9 promoter activation | Huh7 Rab9 promoter-luciferase reporter, luminescence, 24 h | Potency, µM (highest dose often 9.22 µM), inactives show at the top dose activation, negative = inhibition, usual class: activators | 320,000 tested, 2.8% active | AID 485297; note: % of control where 0% means no effect; nearly all actives have a fitted effect of over 60% in size
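Measured in stably transfected Huh7 cells bearing a Rab9 promoter–luciferase construct: 24 h compound treatment at 37 °C, followed by luminescence detection.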
SMN2 splice enh = enhancers of SMN2 splice variant expression; 210,000 tested, 2.8% active; AID 1458; Potency, µM (series often up to 46.1 µM), without a hit: at the highest dose activity change, positive = activation, most hits filed as activators; HEK293 SMN2-luciferase splicing reporter, luminescence, 30-36 h; note: % of control where 0% means no effect; nearly all actives have a fitted effect of over 55% in size
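qHTS luciferase splicing reporter: luminescence rises when SMN2 exon 7 is included in transfected HEK293 cells. Compound exposure lasted 30-36 h at 37C, with 4.5 mM final sodium butyrate as control, followed by a ONE-Glo read.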
ELG1 genotox = genotoxicity induction in ELG1-luciferase HEK293T cells; HEK293T ELG1-luciferase reporter, luminescence, 16 h; Potency, µM (highest dose often 46 µM), without a hit: at the highest dose activity change, positive = activation, actives largely listed as activators; 330,000 tested, 1.3% active; AID 504466; note: % of control where 0% means no effect; nearly all actives have a fitted effect of over 60% in size
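ELG1-luciferase HEK293T cells, 2,000/well; compound pinned in; 16 hr, 37 °C, 5% CO2; ONE-Glo, 30 min RT; luminescence on CCD imager.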
The depositor's hits bear a star; ? = inconclusive; . = not tested or not shown; [ ] = remark or other dose. Calls come from the whole dose curve; as a rule, active = well fitted curve in the direction sought with a large enough effect; inconclusive = small, poorly fitted or top-dose-only effect, or another doubt; inactive = no such curve, though single readings can be large; an effect the other way counts as inactive or inconclusive. Potency is the fitted concentration of half-maximal effect.

SMILES | ELG1 DNA repair | FLuc modulator | NPC1 prom act | Rab9 prom act | SMN2 splice enh | ELG1 genotox
CC(C)[C@H](CO)N(Cc1cccc(F)c1)c1nc(Nc2cccc(Cl)c2)c2ncn(C(C)C)c2n1 | 9.0% | -1.0% | 4.2% | 3.3% | . | -0.3%
CCC(=O)N1CCc2cc(S(=O)(=O)N3CCN(c4cc(C)ccc4C)CC3)ccc21 | -0.2% | -0.2% | -3.5% | 1.7% | . | 6.4%
COc1ccc(CNC(=O)c2ccc(-c3nc(CSc4ccccc4)c(C)o3)cc2)cc1 | . | -1.2% | . | . | . | .
O=C(Nc1ccc([N+](=O)[O-])cc1)c1ccccc1 | ? | 16.9µM* | 2.24µM* | 3.16µM* | . | 14.5%
C=CCc1ccc(OCCCCN2CCC(C)CC2)c(OC)c1 | 7.7% | 0.8% | 6.4% | -2.0% | -12.8% | -0.8%
CC(=O)N1c2ccc(S(=O)(=O)N3CCC(C(=O)Nc4cccc(Cl)c4)CC3)cc2CC1C (stereo unspecified) | ? | 0.4% | -36.7% | -27.8% | . | -2.0%[9.26 µM]
COCCCNC(=O)c1c(N)n(-c2cccc(S(N)(=O)=O)c2)c2nc3ccccc3nc12 | 11.6µM* | 5.7% | -4.6% | -6.4% | 23.9% | -18.1%
Fc1ccc(-n2nnc(-c3nccs3)n2)cc1 | ? | 3.38µM* | 0.501µM* | 0.501µM* | . | 3.66µM*
CN(C)CCNC(=O)c1cc2sc3ccccc3c2s1 | ? | ? | 0.0% | 26.5% | 2.7% | ?
CCOCCn1c(N2CCN(c3ccc(OC)cc3)CC2)nc2c1c(=O)n(C)c(=O)n2C | ? | -0.1% | 1.3% | -1.3% | -7.7% | 0.2%
Cc1ccc(CNC(=O)c2cccc3c2C(=O)c2ccc(N4CCCCC4)cc2S3(=O)=O)cc1 | ? | ? | 13.3% | 2.3% | . | -1.0%
COc1ccc(N2CCN(Cc3nc4c(c(=O)[nH]c(=O)n4C)n3Cc3ccccc3F)CC2)cc1 | . | 4.6% | . | . | -8.8% | .
Cc1ccc(-c2csc(NC(=O)c3ccc(Br)cc3)c2C(=O)O)cc1 | ? | 12µM* | 2.51µM* | 3.55µM* | . | 1.9%
O=C(c1cc(-c2ccccc2)nc2ccccc12)N1CCCC1 | 7.6% | ? | 2.2% | -0.5% | . | -5.7%
COCCNC(=O)CN(C(=O)CCC(=O)Nc1ccccn1)c1cc(C)ccc1C | -0.2% | 1.1% | 0.1% | -2.5% | . | -2.5%
O=C(CN1CCCC1)Nc1nc(-c2ccc3c(c2)CCN3C(=O)c2ccccc2F)cs1 | ? | 23.9µM* | 20.0% | 13.4% | . | -14.8%
COc1ccc(N=Nc2cc(-c3ccccc3)ccc2O)cc1 | 13.1% | 23.9µM* | 3.7% | 0.4% | . | -2.3%
O=Cc1c(OCc2ccccc2)ccc2ccccc12 | ? | 12µM* | ? | ? | 14.1µM* | ?
Cn1c(=O)cc(OCCCC(=O)NCc2ccco2)c2ccccc21 | ? | -2.2% | -7.9% | -4.0% | 10µM* | 18.4µM*
c1ccc(-c2cc3ccccc3[nH]2)cc1 | ? | 19µM* | ? | ? | . | ?
COc1ccc(/C=C2/CCc3ccccc3C2=O)cc1OC | ? | 3.38µM* | 2.9% | -1.5% | -51.6% | ?
N#Cc1c(N)nc2c(c1N)CC(COc1ccccc1)O2 (stereo unspecified) | ? | 16.9µM* | 2.82µM* | 4.47µM* | . | ?
C/C(=C(/CCO)SSC[C@@H]1CCCO1)N(C=O)Cc1cnc(C)nc1N | . | . | . | . | 2.3%[20.6 µM] | .
O=C(c1cc(-c2cccs2)nc2ccccc12)N1CCN(c2ccccc2)CC1 | ? | 10.7µM* | -8.5% | -1.2% | -16.8% | -13.3%
CCc1nnc(NS(=O)(=O)c2ccc(N/C=C\C(=O)c3cccc(OC)c3)cc2)s1 | 10.3% | 16.9µM* | 0.7% | -7.3% | 2.8% | 9.8%
SMILES | ELG1 DNA repair | FLuc modulator | NPC1 prom act | Rab9 prom act | SMN2 splice enh | ELG1 genotox
Cc1ccc(-c2noc(CSc3nnc(C)n3-c3ccc(C)cc3)n2)cc1 | . | -10.9% | . | . | -2.3% | .
O=C(CN1CCC(c2nc3ccccc3s2)CC1)NCc1cccs1 | 9.2µM* | ? | -14.2% | -17.5% | -87.5% | 16.5%
CN(CC(=O)Nc1ccccc1C(F)(F)F)C(=O)CSc1nnc(N)s1 | 0.7% | . | . | . | . | 6.4%
Cc1cc(/C=C(\C#N)c2nc3ccccc3[nH]2)c(C)n1C | ? | 0.953µM* | 3.55µM* | 2.24µM* | 11.2µM* | ?
CCC1CSC(Nc2ccc(C(=O)/C=C/c3ccc(OC)c(OC)c3)cc2)=N1 (stereo unspecified) | 20.6µM* | 23.9µM* | -15.4% | -19.0% | -59.3% | -17.4%
Cc1ccc(S(=O)(=O)Nc2ccc(C(=O)Nc3cc(C)on3)cc2)cc1 | -10.7% | 2.5% | -8.8% | 0.1% | 3.0% | -2.2%
Cc1csc(NC(=O)c2cc(-c3ccncc3)nc3ccccc23)n1 | ? | ? | 0.5% | -4.9% | -3.8% | -7.2%
O=C(Nc1ccc(N2CCN(C(=O)c3ccccc3)CC2)cc1)c1cccnc1 | ? | 3.5% | 2.7% | -2.3% | . | -8.5%
CC(CC(=O)O)(CC(=O)O)C(=O)O | . | . | . | . | -9.0%[9.22 µM] | .
Brc1ccc(OCc2nc3ccccc3[nH]2)cc1 | ? | 2.39µM* | 3.16µM* | 2.51µM* | . | ?
Cc1nn(-c2ccccc2)c(Cl)c1C(=O)NCCCCNC(=O)c1c(C)nn(-c2ccccc2)c1Cl | 16.4µM* | ? | -0.3% | -0.9% | 2.0% | -9.7%
COc1ccc(C(=O)Nc2cc3c4c(c2)CC(=O)N4CCC3)cc1 | ? | 21.3µM* | 8.2% | 21.9% | . | ?
Cc1ccc(O)c(NC(=S)NC(=O)/C=C/c2ccco2)c1 | ? | -0.9% | -7.4% | 26.4% | 29.7% | ?
O=C(Nc1ccccc1O)C(c1ccccc1)c1ccccc1 | 4.61µM* | 0.9% | -20.1% | -3.5%[1.84 µM] | . | -10.1%
Cc1ccccc1/C=C/c1nc2ccccc2c(=O)[nH]1 | ? | 2.13µM* | ? | 1.41µM* | . | 10.3µM*
CCCOc1ccc(/C=N/NC(=O)c2nnn(-c3nonc3N)c2-c2cccs2)cc1OC | -12.0% | 10.7µM* | 15.4% | -1.8% | . | -9.2%
O=C(O)c1cccc(Nc2ccc([N+](=O)[O-])cn2)c1 | 4.2% | ? | 0.9% | 6.7% | . | 0.2%
Cc1ccccc1Nc1nn2c(=O)c3ccccc3nc2s1 | ? | 2.69µM* | 2.51µM* | ? | 15.8µM* | ?
